In ChEMBL document CHEMBL1201862, “PubChem BioAssay data set” (2004):
Screen size: about 400,000 compounds; about 2,100 (0.53%) were called active. Another 14% or so got no clear call; they are omitted. This is one part of a sample in which actives are shown more often than they occur. The rule behind the calls is not given here.

target: Ataxin-2 (Homo sapiens) (UniProt Q99700); assay: qHTS for Inhibitors of ATXN expression.; type: functional
Sequence (Q99700 whole entry): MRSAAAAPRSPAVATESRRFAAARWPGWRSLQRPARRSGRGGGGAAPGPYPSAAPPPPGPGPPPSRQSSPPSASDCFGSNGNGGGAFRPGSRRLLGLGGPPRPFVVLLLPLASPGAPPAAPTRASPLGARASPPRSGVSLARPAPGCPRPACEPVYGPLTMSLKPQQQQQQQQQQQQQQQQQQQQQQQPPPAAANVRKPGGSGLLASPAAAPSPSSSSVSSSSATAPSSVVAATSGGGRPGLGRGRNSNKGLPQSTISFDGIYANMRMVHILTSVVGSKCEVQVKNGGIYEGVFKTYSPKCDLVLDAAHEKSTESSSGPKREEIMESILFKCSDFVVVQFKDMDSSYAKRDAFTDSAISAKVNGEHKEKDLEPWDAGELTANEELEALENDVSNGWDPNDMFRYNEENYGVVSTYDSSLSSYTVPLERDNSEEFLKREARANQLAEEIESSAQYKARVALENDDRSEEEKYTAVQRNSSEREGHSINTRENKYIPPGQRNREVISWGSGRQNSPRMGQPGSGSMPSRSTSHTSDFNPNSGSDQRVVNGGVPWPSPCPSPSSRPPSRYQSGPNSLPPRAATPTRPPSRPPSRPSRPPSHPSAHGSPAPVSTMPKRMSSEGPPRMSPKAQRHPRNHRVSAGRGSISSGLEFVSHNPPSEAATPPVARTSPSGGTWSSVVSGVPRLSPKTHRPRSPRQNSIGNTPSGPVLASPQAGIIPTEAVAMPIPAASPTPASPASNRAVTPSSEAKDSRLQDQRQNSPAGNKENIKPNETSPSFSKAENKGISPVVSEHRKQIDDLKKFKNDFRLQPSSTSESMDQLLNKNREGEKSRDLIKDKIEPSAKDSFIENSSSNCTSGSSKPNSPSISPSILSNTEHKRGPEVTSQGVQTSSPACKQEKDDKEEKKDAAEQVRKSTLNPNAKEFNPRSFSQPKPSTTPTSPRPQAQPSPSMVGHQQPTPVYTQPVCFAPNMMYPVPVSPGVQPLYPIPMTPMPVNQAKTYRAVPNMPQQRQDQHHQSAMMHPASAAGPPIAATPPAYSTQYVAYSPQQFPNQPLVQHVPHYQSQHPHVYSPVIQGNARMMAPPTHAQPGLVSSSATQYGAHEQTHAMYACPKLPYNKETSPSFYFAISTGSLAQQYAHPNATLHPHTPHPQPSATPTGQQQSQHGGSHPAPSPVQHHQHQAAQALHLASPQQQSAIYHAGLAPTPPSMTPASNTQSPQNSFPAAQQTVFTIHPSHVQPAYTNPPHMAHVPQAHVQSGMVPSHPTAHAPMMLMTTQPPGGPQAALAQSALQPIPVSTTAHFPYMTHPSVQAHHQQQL

SMILES	Potency
CC1=CC(C)(C)Nc2ccc(OC(=O)C(C)N3C(=O)c4ccccc4C3=O)cc21 (stereo not drawn)	39.8 µM (active)
COc1ccc(NC(=O)Cn2c(SCc3cc(C)ccc3C)nc3ccncc32)c(OC)c1OC	39.8 µM (active)
Clc1ccc2oc(-c3ccccc3)cc(=NCCCN3CCOCC3)c2c1	inactive
O=C(c1nc(-c2ccc(Cl)cc2)n2c1CCCCC2)N1CCN(c2ccc(F)cc2)CC1	22.4 µM (active)
COC(=O)c1ccc(C(=O)OC)c(NC(=S)N2CCN(c3ccccc3F)CC2)c1	inactive
CC(C)(C)OC(=O)NCCCCCNC(=O)c1[nH]cnc1C(=O)Nc1cc(Br)ccc1F	39.8 µM (active)
COC(=O)/C=C/c1sc2nc(C)cc(C)c2c1/N=C/N(C)C	inactive
CC(C)c1ccc(NC(=O)Nc2nc(C(N)c3ccccc3)cs2)cc1 (stereo not drawn)	28.2 µM (active)
CCCCCn1c(=O)[nH]c2cc(C(=O)NCCCN3CCCCC3C)ccc2c1=O (stereo not drawn)	inactive
c1cnn2c(-c3ccc4c(c3)CCO4)cnc2c1	inactive
NC(Cc1ccccc1)c1csc(Nc2nncc3ccccc23)n1 (stereo not drawn)	inactive
O=C(O)CCCC(=O)N1CCN(c2nc(-c3ccccc3)c3ccccc3n2)CC1	inactive
COc1ccc(Nc2cc(C)c3cc(NC(=O)c4cc(OC)cc(OC)c4)ccc3n2)cc1	inactive
CCN(CC)C(=O)C1=C(C)N(Cc2ccc(C(C)(C)C)cc2)C(=O)C(CC(=O)NCCCCc2ccccc2)C1 (stereo not drawn)	35.5 µM (active)
Cc1ccc2nc3c(cc(C(=O)NCC4CCCO4)c(=N)n3C(C)C)c(=O)n2c1 (stereo not drawn)	inactive
Cc1ccc(CN2CCC(CNC(=O)Nc3ccc(Cl)cc3)C2)cc1 (stereo not drawn)	39.8 µM (active)
O=C(NC(c1ccc(Cl)cc1)c1cccnc1)C1CCN(CCOc2ccc(Cl)cc2Cl)CC1 (stereo not drawn)	39.8 µM (active)
CN(Cc1cccs1)c1nc(-c2cccnc2)nc2ccccc12	inactive
O=c1cc(-c2ccccc2)c2cc(Cl)c(O)c(CN3CCOCC3)c2o1	inactive
CC1CCN(C(=O)CCC(=O)Nc2nnc(C(F)(F)F)s2)CC1	inactive
O=C(Cc1ccccc1)N/N=C/c1cc(Br)cc(Cl)c1O	inactive
CC1CCN(c2ccc3c(c2)S(=O)(=O)c2ccccc2C3=O)CC1	inactive
C/C(=N\NC(=O)C1COc2ccccc2O1)c1ccc(N2CCOCC2)cc1 (stereo not drawn)	inactive
Cc1ccccc1-c1nnn(CC(=O)Nc2ccc3c(c2)OCO3)n1	inactive
Nc1[nH]c(C(=O)c2ccccc2)c(-c2ccc(Cl)c(F)c2)c1C(=O)NCCc1c[nH]c2ccccc12	35.5 µM (active)
COc1cccc(C2C=C(c3ccc(OC)cc3OC)Nc3nnnn32)c1 (stereo not drawn)	inactive

SMILES	Potency
CCCOc1ccc(C2C(C(=O)OC)=CN(CCOC)C=C2C(=O)OC)cc1	inactive
CCOc1cc(NC(=O)c2cccs2)c(OCC)cc1NC(=O)c1ccccn1	inactive
O=S(=O)([N-]c1nc2ccccc2nc1-[n+]1ccn(Cc2ccccc2)c1)c1ccccc1	inactive
CN(C)c1ccc(/C=C/C(=O)c2ccc3c(c2)OCO3)cc1	inactive
CCCCNC(=O)c1cc2c(=O)n3cccc(C)c3nc2n(Cc2ccccc2)c1=N	inactive
CN(C)CCN(Cc1cc2cc3c(cc2nc1O)OCO3)C(S)=NCC1CCCO1 (stereo not drawn)	inactive
CCOC(=O)C1=C(C)N=c2sc(=Cc3ccc(OCC(=O)O)cc3)c(=O)n2C1c1ccc(SC)cc1 (stereo not drawn)	inactive
Cc1cnc(C(=O)NC(C)CCc2ccccc2)cn1 (stereo not drawn)	inactive
O=C(c1ccccc1)c1ccc2nc(-c3ccco3)c(-c3ccco3)nc2c1	inactive
COc1ccc(O)c(C(=O)c2coc(=N)c(C(=O)Nc3ccc(SC(F)F)cc3)c2)c1	inactive
O=C(c1ccccn1)N(c1ccccc1)C1(C(=O)NC2CCCCC2)CCCCC1	inactive
Cn1c(O)nnc1-c1cccc(Br)c1	inactive
O=C(Nc1ccc(F)cc1)c1sc2cc(C(F)(F)F)cnc2c1-c1cccs1	inactive
CCOC(=O)C1(CC2CCCCO2)CCN(S(=O)(=O)c2ccccc2)CC1 (stereo not drawn)	inactive
CN1CCc2c(sc3c2C(=O)NC(c2ccccc2)N3)C1 (stereo not drawn)	inactive
CN(C)C(=O)c1cccc(-c2cnc3c(NC=O)cc(-c4cccc(C(F)(F)F)c4)cn23)c1	39.8 µM (active)
NC(=O)c1nsc(C(=O)N(c2ccccc2)C(C(=O)NCC2CCCO2)c2ccc3ncccc3c2)c1N (stereo not drawn)	inactive
CCOc1ccc(-n2c(C)cc(C(=O)CCl)c2C)cc1	29.9 µM (active)
COc1ccc(C2c3ccc4ccccc4c3Oc3ncn(CCN4CCOCC4)c(=N)c32)cc1 (stereo not drawn)	14.1 µM (active)
CCCCC[C@@H](C)N1C[C@@H](COCc2ccccc2)Oc2cc(N3CC[C@H](N(C)C)C3)ccc2S1(=O)=O	31.6 µM (active)
O=C(Nc1ccc(S(=O)(=O)Nc2ccccn2)cc1)c1cccc(Cl)c1	inactive
COCCNc1nc(NCCOc2ccccc2)c2sc(-c3ccccc3)cc2n1	25.1 µM (active)
CCn1cc2nc(SCc3cccc(OC)c3)n(Cc3ccc(Cl)cc3)c(=O)c2n1	inactive
CSc1nc(-c2ccc(N(C)C)cc2)c(C#N)c(=O)n1C	inactive
COCC(C)NC(=O)c1cnn2c(C(F)F)cc(-c3ccccc3)nc12 (stereo not drawn)	inactive
COCCCn1c(=N)c(C(=O)NCc2ccco2)cc2c(=O)n3ccccc3nc21	inactive

SMILES	Potency
O=c1c2ccccc2nc(/C=C/c2ccc([N+](=O)[O-])o2)n1CCCO	15.8 µM (active)
O=C(CCn1c(=S)oc2ccccc21)Nc1ccccc1F	inactive
COc1cc(OC)c(OC)cc1/C=C1\Oc2cc(OCC(=O)N3Cc4ccccc4C[C@H]3C(=O)O)ccc2C1=O	inactive
Clc1ccc(-c2nc(N3CCCCC3)nc3ccccc23)cc1	inactive
Cc1cc(N2CCOCC2)n2ncc(-c3ccccc3Cl)c2n1	inactive
COc1cc(Cn2c(N)c(C#N)c3nc4ccccc4nc32)cc(OC)c1	inactive
CCOC(=O)c1c(C)[nH]c(C)c1C(=O)COC(=O)c1ccc(S(=O)(=O)C(F)F)cc1	inactive
CCCCCc1cc(=O)oc2c(C(CCN3CCCC3)c3cc(OC)c(OC)c(OC)c3)c(OC)cc(OC)c12 (stereo not drawn)	35.5 µM (active)
Cc1cc(Cl)ccc1OCC(=O)OCC(=O)Nc1cccnc1Cl	inactive
Cc1cccn2c(=O)c3cc(C(=O)NCC4CCCO4)c(=N)n(C4CCCCC4)c3nc12 (stereo not drawn)	inactive
Cc1cccc(OCC2Cn3c(nc4c3c(=O)[nH]c(=O)n4C)O2)c1 (stereo not drawn)	inactive
O=C(CC1C(=O)NCCN1C(=O)Nc1ccccc1)Nc1ccc(F)cc1 (stereo not drawn)	inactive
c1ccn2c(c1)nc1c2nc2ccccn21	inactive
COc1ccc(-c2sc3cc(OC)ccc3c2-c2ccc(OCCN3CCCCC3)cc2)cc1	25.1 µM (active)
O=C(COC(=O)CCSc1ccccc1Cl)NCc1ccco1	inactive
O=C(CCN1CCc2ccccc2C(O)(c2ccccc2)C1)c1ccc2c(c1)OCCO2 (stereo not drawn)	39.8 µM (active)
CCn1nc(-c2ccccc2)c2nc3ccccc3nc21	inactive
Nc1cccc2c1C(=O)N(CC(=O)NC13CC4CC(CC(C4)C1)C3)C2=O	inactive
COc1cc(C(=O)NN=C(S)Nc2ccc(S(N)(=O)=O)cc2)cc(OC)c1OC	inactive
Cc1nc2ccccc2c(=O)n1/N=C/c1ccc(O)c(O)c1O	inactive
CCCc1ccc(S(=O)(=O)N2CCC(c3nnc(-c4cccc(C)c4)o3)CC2)cc1	8.91 µM (active)
CCOC(=O)/C=c1\s/c(=C\c2ccc3cc(OC)ccc3c2)c(=O)n1CC(=O)NCc1ccc2c(c1)OCO2	inactive
OCCN1CCN(c2ncnc3c2ncn3[C@H]2CN(Cc3ccc(-c4ccccc4)cc3)C[C@@H](CO)O2)CC1	39.8 µM (active)
COCOCCn1cc(CN2CCS(=O)(=O)N(Cc3ccc(-c4ccc(Cl)c(Cl)c4)cc3)C(C(C)C)C2=O)nn1 (stereo not drawn)	28.2 µM (active)
COc1ccc(OC)c(C2c3c(-c4ccc(Br)cc4)n[nH]c3C(=O)N2c2ccc(Cl)cc2)c1 (stereo not drawn)	39.8 µM (active)
Cn1c2ccccc2c2cc(C(=O)NNC(=O)CCl)sc21	15 µM (active)

SMILES	Potency
Cc1ccc(C2C=C(c3ccccc3OC(F)F)Nc3ncnn32)cc1 (stereo not drawn)	inactive
COC(=O)C1=NN(c2ccc(C)cc2)C2C(=O)N(c3ccccc3OC)C(=O)C12 (stereo not drawn)	inactive
O=C(CCC1CCCCC1)Nc1nncs1	inactive
COc1ccc2c(-c3ccc(OCCN4CCCCC4)cc3)c(-c3ccccc3OC)sc2c1	39.8 µM (active)
CCOc1ccccc1NC(=O)c1c(NC(=O)Cc2ccc(OC)cc2)sc2c1CCC2	25.1 µM (active)
COc1cc2ccccc2nn1	inactive
COc1ccc(C2=NS(=O)(=O)N(C)C(C(=O)NC3CCCC3)=C2)cc1	inactive
COc1ccc(-n2c3nc4ccccc4nc3c3c(=N)oc(C)nc32)cc1	inactive
COc1ccccc1C1C=C(c2ccc(C(C)C)cc2)Nc2nnnn21 (stereo not drawn)	inactive
COc1ccc(CC(=O)NNC2=Nc3cccc4cccc2c34)cc1	inactive
COCC(C)n1c(SCc2nc(O)c3ccccc3n2)nc2ccccc2c1=O (stereo not drawn)	inactive
O=[N+]([O-])c1cc2c(cc1/C=N/n1cnnc1)OCO2	inactive
O=C(O)CCCCCNS(=O)(=O)c1ccc2c3c(cccc13)C(=O)N2	inactive
CC(O)CNc1nc(NCc2ccccc2)c2cnn(C)c2n1 (stereo not drawn)	inactive
CCOc1ccc(NC(=O)c2cn(CC(C)C)c(=O)c3c2c2ccccc2n3C)cc1	17.8 µM (active)
CCN(CC)c1ccc2cc(-c3nc4ccccc4n3C)c(=O)oc2c1	inactive
O=C(CCCN1C(=O)/C(=C/c2ccccc2OC(F)F)SC1=S)Nc1cccnc1	20 µM (active)
Cc1ccc(NCC(=O)N/N=C/c2cccc(Br)c2)cc1	inactive
CCc1nc2ccc(C(=O)Nc3ccc(Cl)c(Cl)c3)cn2c1N(C)Cc1ccc(OC)cc1	20 µM (active)
O=C(CCl)N1c2ccccc2Sc2c1ccc1ccccc21	26.7 µM (active)
Nc1ccc(Cn2ccc3c4c(N)nc(N)nc4ccc32)cc1	29.9 µM (active)
c1ccc2cc3c(NCCN4CCOCC4)ccnc3cc2c1	inactive
Cc1ccc([C@H]2C[C@H](O)[C@@H](n3cc(C4CC4)nn3)CN2Cc2cccs2)cc1	35.5 µM (active)
O=C(NC1CC1)c1cccc(S(=O)(=O)N2CCOCC2)c1	inactive
CCc1ccc(S(=O)(=O)N2CCN(Cc3ccco3)CC2)cc1	inactive
